Pol kappa inh-1: blocks human DNA polymerase kappa activity. Q9UBT6. purified Pol kappa, fluorescent DNA synthesis assay, 10 min. Potency, µM (series often up to 107 µM), actives largely listed as inhibitors. actives 0.53% (n = 400,000)
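50 nM final substrate added after 15 min RT preincubation of 10 nM Pol kappa with compound; fluorescence read at 0 and 10 min.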
Pol eta inh-1: DNA polymerase eta (human) inhibition. Q9Y253. recombinant Pol eta, fluorescent DNA replication assay. Potency, µM (top dose mostly 114 µM), actives largely listed as inhibitors. actives 1.2% (n = 390,000)
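Pol eta at 10 nM preincubated with compounds 15 min at room temperature; reaction started with fluorescent substrate (50 nM final) and read kinetically at 0 and 10 min.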
POLB inh: inhibitors of human DNA polymerase beta | Pol beta primer extension/strand displacement, fluorescence kinetic | P06746 | Potency, µM (titrated, usually from 114 µM), most hits filed as inhibitors | actives 1.3% (n = 340,000)
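Kinetic readout of DNA synthesis with strand displacement by Pol beta. Compound and 10 nM enzyme sit 15 min at room temperature; 50 nM substrate starts the reaction, read immediately and at 10 min.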
PI5P4K alpha inh: PI5P4K alpha (human) kinase inhibition | AID 652105 | PI5P4Kalpha enzyme, ADP-Glo luminescence, 60 min; stronger effect = lower value | max response, % | P48426 | actives 1.2% (n = 330,000); active = max response of -50% or lower; inconclusive = between -30% and -50%; inactive = -30% or higher; also: value at the top dose of about 77 µM
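Controls without substrate or without enzyme flank wells where PI5P4Kalpha converts substrate using 5 microM ATP (final). Incubation lasts 60 minutes at room temperature; ADP formed is read by ADP-Glo luminescence.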
Pol iota inh: inhibitors of human DNA polymerase iota. Q9UNA4. Potency, µM (top dose mostly 115 µM), hits mostly inhibitors. actives 1% (n = 390,000). Pol iota fluorescent replication assay, 10 min
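Pol iota at 10 nM preincubated 15 min with compounds at room temperature; reaction started with fluorescent substrate, 50 nM final. Fluorescence read kinetically at 0 and 10 min; buffer-only wells as negative control.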
12-LOX inh: blocks human arachidonate 12S-lipoxygenase. purified 12hLO, xylenol orange hydroperoxide absorbance. P18054. Potency, µM (series often up to 108 µM), most hits filed as inhibitors. actives 1.1% (n = 580,000)
Target sequence (P18054 whole entry, looked up): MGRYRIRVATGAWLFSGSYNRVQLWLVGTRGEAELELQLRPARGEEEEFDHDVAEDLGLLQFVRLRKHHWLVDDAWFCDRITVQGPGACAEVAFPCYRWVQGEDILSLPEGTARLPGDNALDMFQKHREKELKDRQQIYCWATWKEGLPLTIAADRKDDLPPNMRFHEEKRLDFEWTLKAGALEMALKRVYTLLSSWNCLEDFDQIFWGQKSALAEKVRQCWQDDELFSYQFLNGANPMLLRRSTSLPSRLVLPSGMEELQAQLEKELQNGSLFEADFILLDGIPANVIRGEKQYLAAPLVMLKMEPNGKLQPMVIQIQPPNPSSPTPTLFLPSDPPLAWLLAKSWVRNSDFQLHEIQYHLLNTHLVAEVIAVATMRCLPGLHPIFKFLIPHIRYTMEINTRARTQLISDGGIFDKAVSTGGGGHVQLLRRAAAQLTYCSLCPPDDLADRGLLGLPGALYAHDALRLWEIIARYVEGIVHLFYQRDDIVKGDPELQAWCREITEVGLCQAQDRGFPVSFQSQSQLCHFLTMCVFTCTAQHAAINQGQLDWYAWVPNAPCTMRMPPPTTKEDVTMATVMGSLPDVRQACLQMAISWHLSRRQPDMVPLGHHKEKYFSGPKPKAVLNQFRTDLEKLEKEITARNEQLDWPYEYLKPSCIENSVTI
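Purified human 12hLO at 150 nM in 25 mM Hepes, 0.01% Triton X-100, pH 7.0, preincubated 15 min at room temperature with compound. Reaction started with 40 uM arachidonic acid, 30 min at room temperature. Hydroperoxide measured by Fe-xylenol orange, 573/405 nm absorbance ratio.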
GALK confirm: galactokinase (human) inhibition, confirmation; shares compounds with Pol eta inh-1; purified GALK, Kinase-Glo ATP depletion luminescence; Potency, µM (highest dose often 115 µM), most hits filed as inhibitors; actives 70% (n = 150); AID 2015
GALK redox cs: redox cycling activity in phenol red-HRP assay. AID 2035. actives 40% (n = 150). Phenol red-HRP H2O2 redox cycling, absorbance 600 nm. Potency, µM (series often up to 115 µM), most hits filed as inhibitors. shares compounds with Pol eta inh-1
HEK293 viability: counter-screen for GALK inhibitors: HEK293 cell cytotoxicity; shares compounds with Pol eta inh-1; HEK-293 viability, ATP luminescence (CellTiter-Glo), 24/48 h; Potency, µM (series often up to 46.1 µM), actives largely listed as inhibitors; actives 10% (n = 170); AID 2547
Pol kappa inh-2: confirmation of human DNA polymerase kappa inhibitors; shares compounds with Pol eta inh-1; purified Pol-kappa, fluorescent strand-displacement substrate; Potency, µM, usual class: inhibitors; actives 76% (n = 920)
Pol eta inh-2: confirmation of human DNA polymerase eta inhibitors. shares compounds with Pol eta inh-1. Pol eta primer extension, TAMRA/BHQ fluorescence, 10 min. Potency, µM, most hits filed as inhibitors. actives 64% (n = 2,600). AID 720502
Hits are given with their value; – = inactive; ? = inconclusive; · = not tested or not shown. Rows were chosen to be rich in hits. Some 2.9% of all compounds tested hit in one or more screens of this group. Unless noted, calls follow the shape of the dose curve; as a rule, active = well fitted curve in the direction sought with a large enough effect; inconclusive = small, poorly fitted or top-dose-only effect, or another doubt; inactive = no such curve, though single readings can be large; an effect the other way counts as inactive or inconclusive.

SMILES | Pol kappa inh-1 | Pol eta inh-1 | POLB inh | PI5P4K alpha inh | Pol iota inh | 12-LOX inh | Pol eta inh-2 | others
COc1ccc(C(=O)Nc2c(C)cccc2C(C)C)c(OC)c1 | · | · | · | · | · | – | ·
O=C(NCc1ccccc1)c1ccc(C(F)(F)F)cc1 | · | · | · | · | · | – | ·
O=C(CCc1nnc2ccc(NCc3ccco3)nn12)Nc1ccccn1 | – | 28µM | ? | – | – | – | ?
CCCN1CCN(c2nc3c(c(=O)[nH]c(=O)n3C)n2Cc2ccccc2C)CC1 | · | · | · | · | · | – | ·
CC(=O)Nc1ccc(N2C(=O)c3cccc4c(O)ccc(c34)C2=O)cc1 | ? | 32µM | ? | ? | ? | – | ? | Pol kappa inh-2=30
O=C(NN1C(=O)/C(=C/c2cccs2)SC1=S)c1cccnc1 | – | – | – | – | – | – | ·
CCCNC(=S)NNC(=O)C(C)C | · | · | · | · | · | – | ·
COc1ccccc1C(=O)Nc1nc2nc(C)c(Cc3ccccc3)c(=O)n2[nH]1 | – | ? | – | · | – | – | 76
CCCn1c(SCC(=O)NC(=O)NCc2ccccc2)n[nH]c1=O | – | – | · | – | – | – | ·
CN(C)c1ccc(C(=C2C=CC(=[N+](C)C)C=C2)c2ccc(N(C)C)cc2)cc1 | ? | · | · | · | – | ? | ·
COc1ccc(C2=Nn3c(nnc3-c3ccccc3OC)SC2)cc1OCC1CC1 | 40µM | – | · | · | – | 35µM | · | Pol kappa inh-2=0.67
O=C(NC1(O)C(=O)c2ccccc2C1=O)c1ccc(C(F)(F)F)cc1 | – | 44.7µM | – | – | 1.78µM | ? | ? | GALK confirm=18.8µM;GALK redox cs=10.6µM;HEK293 viability=–
CCOc1c(OC(C)=O)ccc(/C=C2\N=C(SCC)SC2=O)c1[N+](=O)[O-] | – | – | – | ? | – | ? | ·
O=C(O)C1Cc2ccccc2CN1C(=O)COc1ccc(Br)cc1 (centres undefined) | 79µM | 10µM | 32µM | – | ? | – | 27
N#Cc1nc(COc2ccc3c(c2)OCO3)oc1NC1CCCCC1 | · | · | · | · | · | – | ·
Cc1cccc(NC(=O)CN2C(=O)S/C(=C\c3ccc(O)c([N+](=O)[O-])c3)C2=O)c1 | – | ? | ? | ? | – | ? | ·
O=C(CSc1nc2ccc(S(=O)(=O)N3CCOCC3)cc2[nH]1)N1CCOCC1 | – | – | – | – | – | ? | ? | Pol kappa inh-2=30
Nc1c(C=C2C=CC(=O)C=C2)c(=O)nc2sc(CC(=O)N3CCCCC3)nn12 | – | 40µM | – | ? | ? | ? | 76
CC(C)(C)CN1CCOC[C@H]1c1ncc(-c2cccc(Cl)c2)[nH]1 | · | · | · | · | · | – | ·
Cc1cc(/C=c2\sc3nc4ccccc4n3c2=O)c(C)n1-c1ccc(C(=O)O)cc1 | – | 22µM | 22µM | – | 45µM | ? | ?
O=C(O)c1cnn(-c2ccccc2)c1-c1ccncc1 | ? | 22µM | ? | – | ? | – | 60 | Pol kappa inh-2=19
O=C(Nc1nnc(C2=COCCO2)o1)c1ccc(F)cc1 | – | – | – | – | – | – | ·
COc1ccc(NC(=O)Cc2ccc(C)cc2)cc1S(=O)(=O)N1CCCCC1 | – | – | · | – | – | – | ·
CCCCC1C(=O)CC[C@H]2[C@@H]1CC(=O)[C@@H]2C/C=C\CCCC(=O)O (some centres undefined) | – | ? | – | – | ? | · | ?
COc1cc(OC)cc(C(=O)/C(=C/c2cccs2)c2nc3ccccc3o2)c1 | · | · | · | · | · | – | ·
SMILES | Pol kappa inh-1 | Pol eta inh-1 | POLB inh | PI5P4K alpha inh | Pol iota inh | 12-LOX inh | Pol eta inh-2 | others
C=CCn1c(SCC(=O)NCc2ccco2)nc2ccccc2c1=O | – | – | – | – | – | – | ·
Cc1cc(C)c2nc3s/c(=C/c4ccccc4)c(=O)n3c2c1 | · | · | – | · | · | · | ·
N#CC1=C(N)Oc2n[nH]c(-c3cccnc3)c2C1c1ccc([N+](=O)[O-])o1 (centres undefined) | ? | 28µM | – | -59 | ? | – | 67
Cn1c(SCC(=O)NCC2CCCO2)nc2scc(-c3ccccc3)c2c1=O (centres undefined) | – | – | · | – | – | – | ·
Cc1cccc(OCC(=O)Nc2nnc(S(=O)(=O)N3CCc4ccccc43)s2)c1 | ? | 89µM | – | · | ? | – | ?
O=C1NC(=S)S/C1=C\c1cc(Cl)ccc1Cl | – | 40µM | · | -62 | ? | 7.9µM | · | Pol kappa inh-2=?
N#C/C(=C/c1ccc(-c2ccccc2[N+](=O)[O-])o1)C(N)=O | – | – | ? | – | – | – | ·
COc1ccc(N=C2S/C(=C\c3ccc(OC(C)C(=O)O)c(OC)c3)C(=O)N2CCc2c[nH]c3ccccc23)cc1 (centres undefined) | ? | 32µM | 35µM | -54 | ? | ? | · | GALK confirm=42µM;GALK redox cs=–;HEK293 viability=–
COc1ccc(CC(=O)Nc2sc3c(c2C(=O)Nc2ccc(C)cc2)CCCCC3)cc1 | – | ? | ? | · | – | ? | ? | Pol kappa inh-2=?
Cc1cccc(CS(=O)(=O)N2CCC(C(=O)N3CCN(c4ccccc4F)CC3)CC2)c1 | · | · | · | · | · | – | ·
N/C(=N\c1ncccn1)Nc1ccccc1 | · | · | · | · | · | – | ·
Cc1cccc(-n2c3nc(=O)[nH]c(=O)c-3cc3cc([N+](=O)[O-])ccc32)c1 | – | 20µM | – | – | ? | ? | 47.8
CNC(=O)NC(=O)CN(Cc1ccc(C)cc1)C1CC1 | · | · | · | · | · | – | ·
CCc1ccc(C(=O)Nc2ccc(O)c(-c3nc4ccccc4o3)c2)cc1 | · | · | · | · | · | – | ·
Cc1nn(CC(=O)NC2C(=O)N3C(C(=O)O)=C(CSc4nnnn4C)CSC23)cc1Br (centres undefined) | – | ? | 32µM | – | – | – | 76
Cc1ccc(C(=O)N/C(=C\c2ccc(Cl)cc2)C(=O)NCCN2CCOCC2)cc1 | – | – | – | – | – | – | · | GALK confirm=–;GALK redox cs=–;HEK293 viability=–
Cc1ccc(C(=O)NC2(O)C(=O)c3ccccc3C2=O)cc1C | – | 44.7µM | – | – | 2µM | 20µM | ? | GALK confirm=26.6µM;GALK redox cs=11.9µM;HEK293 viability=–
Clc1ccccc1-c1cc(NCc2cccnc2)ncn1 | – | · | · | · | · | – | ·
COc1ccc(-c2nn(CCC(=O)O)cc2/C=C2\SC(N)=NC2=O)cc1OC | ? | 10µM | – | – | – | – | 43
CCCCC1CCC(c2nc(C#N)c(N3CCN(CC)CC3)o2)CC1 (centres undefined) | · | · | · | · | · | – | ·
O=C(O)c1ccc(-n2ncc(Cl)c(Cl)c2=O)cc1 | · | 22µM | · | – | · | · | 48 | Pol kappa inh-2=30

Assay outcomes (PubChem)
